Experiment in all cases: DAPPL (digital affinity profiling via proximity ligation, sequencing); 10 mM Tris-HCl pH 7.5, 50 mM NaCl, 1 mM DTT, 4% glycerol, room temperature, 30 min; GST-TFs on glutathione beads, 16-mer random dsDNA library, 0.1% formaldehyde crosslink after washing; high values mean tight binding
Conditions in all cases: protein: recombinant; tags: N-terminal GST; dsDNA, one strand shown

Assay [1] addresses T1, ELK1 (Homo sapiens, UniProt P19419 1-428).
T1 sequence: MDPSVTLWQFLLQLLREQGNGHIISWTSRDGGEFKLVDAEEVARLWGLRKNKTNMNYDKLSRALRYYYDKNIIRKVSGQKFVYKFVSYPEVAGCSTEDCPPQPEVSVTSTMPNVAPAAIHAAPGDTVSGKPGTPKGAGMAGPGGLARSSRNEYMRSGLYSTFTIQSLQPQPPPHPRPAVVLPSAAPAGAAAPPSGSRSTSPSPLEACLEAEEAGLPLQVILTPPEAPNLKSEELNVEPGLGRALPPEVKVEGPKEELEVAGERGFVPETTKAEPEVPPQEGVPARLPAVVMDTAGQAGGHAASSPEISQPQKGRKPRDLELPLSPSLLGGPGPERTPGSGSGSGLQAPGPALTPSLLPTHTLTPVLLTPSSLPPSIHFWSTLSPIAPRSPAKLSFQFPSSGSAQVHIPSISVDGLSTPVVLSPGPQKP
The method in brief:
(§1)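 Beads coated with glutathione captured GST-fused human transcription factors that had been expressed in yeast, and the factors were then given DNA barcodes and pooled with a tag-only sample. The pools were incubated with 200 nmole of a random double-stranded 16-mer DNA library in Tris/NaCl/DTT/glycerol buffer for 30 min at room temperature, washed, crosslinked with 0.1% formaldehyde and proximity-ligated with BsaI/T4 ligase at 37 °C for 1 h. PCR amplification and Illumina NextSeq500 sequencing came last. Binding signal is each hexamer's read frequency for a factor divided by its frequency for the tag-only sample.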

Assay [2] addresses T2, GABPA (Homo sapiens, UniProt Q06546 1-454).
T2 sequence: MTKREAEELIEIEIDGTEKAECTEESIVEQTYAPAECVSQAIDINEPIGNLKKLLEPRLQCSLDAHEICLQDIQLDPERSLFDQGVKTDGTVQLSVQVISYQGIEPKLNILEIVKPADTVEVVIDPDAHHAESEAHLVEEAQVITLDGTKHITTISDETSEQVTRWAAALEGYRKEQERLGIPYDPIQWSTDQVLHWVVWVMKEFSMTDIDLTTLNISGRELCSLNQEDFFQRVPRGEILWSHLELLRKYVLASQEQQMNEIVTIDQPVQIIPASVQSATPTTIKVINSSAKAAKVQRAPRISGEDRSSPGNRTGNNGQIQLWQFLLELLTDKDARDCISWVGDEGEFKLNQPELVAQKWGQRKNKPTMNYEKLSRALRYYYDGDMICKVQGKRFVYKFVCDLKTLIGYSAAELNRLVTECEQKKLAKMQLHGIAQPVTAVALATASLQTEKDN
Put shortly: as §1

In assay [3] the target is T3, ERG (Homo sapiens, UniProt P11308 1-479).
T3 sequence: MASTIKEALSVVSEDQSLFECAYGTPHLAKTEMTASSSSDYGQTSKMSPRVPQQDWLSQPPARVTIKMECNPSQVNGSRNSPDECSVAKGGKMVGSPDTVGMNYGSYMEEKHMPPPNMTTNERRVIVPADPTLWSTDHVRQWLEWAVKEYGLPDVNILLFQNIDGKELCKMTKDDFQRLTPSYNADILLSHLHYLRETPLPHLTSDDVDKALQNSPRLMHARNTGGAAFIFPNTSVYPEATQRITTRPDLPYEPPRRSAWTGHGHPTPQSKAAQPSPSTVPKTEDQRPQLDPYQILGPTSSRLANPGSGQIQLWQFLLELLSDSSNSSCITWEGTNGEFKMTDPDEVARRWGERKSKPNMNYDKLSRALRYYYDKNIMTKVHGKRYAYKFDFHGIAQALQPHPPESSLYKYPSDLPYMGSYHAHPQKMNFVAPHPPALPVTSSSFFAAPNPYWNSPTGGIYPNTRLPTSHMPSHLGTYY
Put shortly:
as §1

Assay [4] has as its target ELF1 (Homo sapiens, UniProt P32519 1-619). The method in brief:
as §1

In assay [5] the target is T4, EHF (Homo sapiens, UniProt Q9NZC4 1-300).
T4 sequence: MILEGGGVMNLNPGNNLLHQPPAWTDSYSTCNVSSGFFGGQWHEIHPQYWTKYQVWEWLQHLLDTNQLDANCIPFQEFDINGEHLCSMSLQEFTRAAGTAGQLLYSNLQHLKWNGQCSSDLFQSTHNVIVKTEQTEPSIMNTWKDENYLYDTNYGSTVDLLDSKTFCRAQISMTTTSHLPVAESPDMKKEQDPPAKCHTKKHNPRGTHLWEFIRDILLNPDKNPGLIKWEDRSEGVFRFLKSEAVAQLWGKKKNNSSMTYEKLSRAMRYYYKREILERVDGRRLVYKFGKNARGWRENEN
Put shortly: as §1

In assay [6] the target is SPI1 (Homo sapiens, UniProt P17947 1-270). The method in brief: as §1
The target of assay [7] is SPIB (Homo sapiens, UniProt Q01892 1-262). The method in brief: as §1
SPIB, sequence (Q01892 whole entry): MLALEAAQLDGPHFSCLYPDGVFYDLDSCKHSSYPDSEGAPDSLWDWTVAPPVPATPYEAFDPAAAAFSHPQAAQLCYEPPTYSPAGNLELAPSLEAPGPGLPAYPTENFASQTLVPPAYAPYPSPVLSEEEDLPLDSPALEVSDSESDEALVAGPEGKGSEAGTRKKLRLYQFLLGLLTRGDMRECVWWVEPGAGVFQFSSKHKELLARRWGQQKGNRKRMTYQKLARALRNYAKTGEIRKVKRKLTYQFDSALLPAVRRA
Assay [8] addresses T5, FEV (Homo sapiens, UniProt Q99581 1-238).
T5 sequence: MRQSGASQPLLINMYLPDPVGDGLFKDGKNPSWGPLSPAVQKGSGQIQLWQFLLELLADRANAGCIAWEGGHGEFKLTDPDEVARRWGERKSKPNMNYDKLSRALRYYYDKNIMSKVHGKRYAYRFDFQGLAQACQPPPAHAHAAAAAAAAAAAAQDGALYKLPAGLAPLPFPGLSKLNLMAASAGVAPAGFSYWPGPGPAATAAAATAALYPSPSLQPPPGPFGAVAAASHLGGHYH
Put shortly: as §1

Assay [9] concerns the target ETV5 (Homo sapiens, UniProt P41161 1-510). The method in brief: as §1
The target in assay [10] is ELF4 (Homo sapiens, UniProt Q99607 1-663). The method in brief: as §1
ELF4, sequence (Q99607 whole entry): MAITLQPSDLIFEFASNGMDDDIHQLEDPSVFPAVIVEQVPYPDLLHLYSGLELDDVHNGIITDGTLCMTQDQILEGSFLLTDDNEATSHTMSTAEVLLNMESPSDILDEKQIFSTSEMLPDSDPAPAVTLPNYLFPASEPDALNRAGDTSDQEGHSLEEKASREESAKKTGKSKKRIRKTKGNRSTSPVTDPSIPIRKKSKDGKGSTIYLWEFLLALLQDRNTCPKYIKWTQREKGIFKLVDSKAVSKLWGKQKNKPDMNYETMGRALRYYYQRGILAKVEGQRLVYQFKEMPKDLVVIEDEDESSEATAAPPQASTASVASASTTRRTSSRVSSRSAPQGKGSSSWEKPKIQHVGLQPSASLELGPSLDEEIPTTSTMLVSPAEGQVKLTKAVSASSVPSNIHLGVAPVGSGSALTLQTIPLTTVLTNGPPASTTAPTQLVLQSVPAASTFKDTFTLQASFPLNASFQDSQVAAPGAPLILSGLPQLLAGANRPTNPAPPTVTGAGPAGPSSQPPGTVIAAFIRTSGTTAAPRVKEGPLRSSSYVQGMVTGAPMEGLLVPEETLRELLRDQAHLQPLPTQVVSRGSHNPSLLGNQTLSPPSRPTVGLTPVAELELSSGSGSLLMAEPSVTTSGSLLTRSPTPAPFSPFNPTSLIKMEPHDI
For assay [11], the target named is T6, ETV2 (Homo sapiens, UniProt O00321 1-342).
T6 sequence: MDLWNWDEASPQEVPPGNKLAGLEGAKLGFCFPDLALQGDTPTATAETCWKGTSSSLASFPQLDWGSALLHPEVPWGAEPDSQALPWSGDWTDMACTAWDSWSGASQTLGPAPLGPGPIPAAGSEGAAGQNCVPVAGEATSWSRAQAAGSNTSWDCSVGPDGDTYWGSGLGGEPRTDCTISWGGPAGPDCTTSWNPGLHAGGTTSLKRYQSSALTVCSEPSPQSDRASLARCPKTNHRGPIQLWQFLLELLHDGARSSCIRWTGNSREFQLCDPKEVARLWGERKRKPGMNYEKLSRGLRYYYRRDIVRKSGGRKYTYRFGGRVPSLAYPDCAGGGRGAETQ
The method in brief:
as §1

Assay [12] has as its target ETV1 (Homo sapiens, UniProt P50549 1-477). The method in brief:
as §1

The target in assay [13] is T7, ERF (Homo sapiens, UniProt P50548 1-548).
T7 sequence: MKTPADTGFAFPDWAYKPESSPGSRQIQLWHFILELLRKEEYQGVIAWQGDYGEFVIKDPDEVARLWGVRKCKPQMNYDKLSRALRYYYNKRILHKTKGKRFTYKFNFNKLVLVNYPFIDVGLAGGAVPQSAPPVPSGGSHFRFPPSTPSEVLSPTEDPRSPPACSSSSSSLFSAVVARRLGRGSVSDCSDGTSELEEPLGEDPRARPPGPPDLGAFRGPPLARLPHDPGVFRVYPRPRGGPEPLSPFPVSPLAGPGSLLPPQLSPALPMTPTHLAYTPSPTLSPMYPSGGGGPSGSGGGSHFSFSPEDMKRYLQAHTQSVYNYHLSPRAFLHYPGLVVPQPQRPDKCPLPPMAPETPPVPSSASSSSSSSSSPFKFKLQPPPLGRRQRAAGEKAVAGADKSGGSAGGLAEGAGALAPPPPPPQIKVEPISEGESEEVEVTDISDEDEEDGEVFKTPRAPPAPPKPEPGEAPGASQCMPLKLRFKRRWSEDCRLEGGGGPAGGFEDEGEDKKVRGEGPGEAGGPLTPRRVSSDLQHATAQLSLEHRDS
Put shortly:
as §1

The target in assay [14] is T8, ETV3L (Homo sapiens, UniProt Q6ZN32 1-361).
T8 sequence: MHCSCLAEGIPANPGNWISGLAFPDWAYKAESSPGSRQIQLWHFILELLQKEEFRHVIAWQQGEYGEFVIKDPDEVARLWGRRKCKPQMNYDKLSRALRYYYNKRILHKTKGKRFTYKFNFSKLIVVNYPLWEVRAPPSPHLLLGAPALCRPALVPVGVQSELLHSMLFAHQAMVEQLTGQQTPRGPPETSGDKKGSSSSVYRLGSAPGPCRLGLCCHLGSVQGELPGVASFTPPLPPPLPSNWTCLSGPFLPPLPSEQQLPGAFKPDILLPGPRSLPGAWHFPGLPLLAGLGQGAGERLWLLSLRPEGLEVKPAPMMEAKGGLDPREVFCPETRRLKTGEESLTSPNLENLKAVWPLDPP
Put shortly:
as §1

Assay [15] has as its target T9, ETS2 (Homo sapiens, UniProt P15036 1-469).
T9 sequence: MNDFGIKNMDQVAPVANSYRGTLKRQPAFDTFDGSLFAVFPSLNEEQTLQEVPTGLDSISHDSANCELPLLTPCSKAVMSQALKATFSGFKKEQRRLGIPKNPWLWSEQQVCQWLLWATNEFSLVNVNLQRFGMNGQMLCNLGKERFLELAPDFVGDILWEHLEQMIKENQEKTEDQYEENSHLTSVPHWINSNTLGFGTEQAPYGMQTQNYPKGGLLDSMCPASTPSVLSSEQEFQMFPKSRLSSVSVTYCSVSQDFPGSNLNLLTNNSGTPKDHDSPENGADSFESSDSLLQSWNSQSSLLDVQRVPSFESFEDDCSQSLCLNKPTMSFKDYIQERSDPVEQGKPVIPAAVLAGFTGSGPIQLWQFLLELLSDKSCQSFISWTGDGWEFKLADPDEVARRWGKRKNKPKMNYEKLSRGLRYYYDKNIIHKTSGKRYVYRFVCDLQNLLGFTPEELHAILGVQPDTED
Put shortly: as §1

Assay [16] addresses T10, SPDEF (Homo sapiens, UniProt O95238 1-335).
T10 sequence: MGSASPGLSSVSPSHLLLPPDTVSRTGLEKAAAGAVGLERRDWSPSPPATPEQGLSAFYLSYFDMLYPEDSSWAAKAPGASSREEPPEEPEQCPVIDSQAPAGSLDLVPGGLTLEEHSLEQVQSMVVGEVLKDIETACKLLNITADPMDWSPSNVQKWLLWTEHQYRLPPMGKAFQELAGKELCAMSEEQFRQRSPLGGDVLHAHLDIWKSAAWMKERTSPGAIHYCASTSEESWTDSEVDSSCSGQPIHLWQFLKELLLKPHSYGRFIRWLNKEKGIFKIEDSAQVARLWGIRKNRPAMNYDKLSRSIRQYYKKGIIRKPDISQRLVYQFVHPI
The method in brief: as §1

The target in assay [17] is T11, ETV7 (Homo sapiens, UniProt Q9Y603 1-341).
T11 sequence: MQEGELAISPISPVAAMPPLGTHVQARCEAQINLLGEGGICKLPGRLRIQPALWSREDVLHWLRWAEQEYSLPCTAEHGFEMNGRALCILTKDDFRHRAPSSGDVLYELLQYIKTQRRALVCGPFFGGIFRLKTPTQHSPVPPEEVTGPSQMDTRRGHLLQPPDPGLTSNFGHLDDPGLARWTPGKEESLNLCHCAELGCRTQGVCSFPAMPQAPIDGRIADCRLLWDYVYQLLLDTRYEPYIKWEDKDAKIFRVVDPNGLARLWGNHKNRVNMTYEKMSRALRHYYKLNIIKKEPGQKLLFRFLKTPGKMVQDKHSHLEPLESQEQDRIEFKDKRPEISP
The method in brief:
as §1

In assay [18] the target is T12, ETV3 (Homo sapiens, UniProt P41162-2 1-143).
T12 sequence: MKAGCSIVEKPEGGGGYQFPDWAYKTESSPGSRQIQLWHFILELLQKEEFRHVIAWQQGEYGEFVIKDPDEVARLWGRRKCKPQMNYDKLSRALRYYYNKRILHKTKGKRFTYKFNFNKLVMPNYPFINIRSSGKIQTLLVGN
The method in brief: as §1

The target in assay [19] is ETV6 (Homo sapiens, UniProt P41212 1-452). Put shortly: as §1
ETV6, sequence (P41212 whole entry): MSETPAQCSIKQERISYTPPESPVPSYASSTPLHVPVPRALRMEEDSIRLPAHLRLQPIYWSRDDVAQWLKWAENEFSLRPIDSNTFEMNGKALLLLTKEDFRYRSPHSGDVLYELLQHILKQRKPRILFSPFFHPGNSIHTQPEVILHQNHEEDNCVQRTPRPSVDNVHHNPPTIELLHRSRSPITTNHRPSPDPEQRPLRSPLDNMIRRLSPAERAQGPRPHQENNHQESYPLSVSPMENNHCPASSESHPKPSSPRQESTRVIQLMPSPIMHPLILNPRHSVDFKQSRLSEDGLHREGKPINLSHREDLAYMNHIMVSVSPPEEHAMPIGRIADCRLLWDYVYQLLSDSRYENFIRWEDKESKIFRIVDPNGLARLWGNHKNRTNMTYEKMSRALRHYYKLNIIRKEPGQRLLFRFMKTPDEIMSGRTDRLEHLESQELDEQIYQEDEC

The record followed here is paper PMC7862700, “An all-to-all approach to the identification of sequence-specific readers for epigenetic DNA modifications on cytosine”.

ETV5, sequence (P41161 whole entry): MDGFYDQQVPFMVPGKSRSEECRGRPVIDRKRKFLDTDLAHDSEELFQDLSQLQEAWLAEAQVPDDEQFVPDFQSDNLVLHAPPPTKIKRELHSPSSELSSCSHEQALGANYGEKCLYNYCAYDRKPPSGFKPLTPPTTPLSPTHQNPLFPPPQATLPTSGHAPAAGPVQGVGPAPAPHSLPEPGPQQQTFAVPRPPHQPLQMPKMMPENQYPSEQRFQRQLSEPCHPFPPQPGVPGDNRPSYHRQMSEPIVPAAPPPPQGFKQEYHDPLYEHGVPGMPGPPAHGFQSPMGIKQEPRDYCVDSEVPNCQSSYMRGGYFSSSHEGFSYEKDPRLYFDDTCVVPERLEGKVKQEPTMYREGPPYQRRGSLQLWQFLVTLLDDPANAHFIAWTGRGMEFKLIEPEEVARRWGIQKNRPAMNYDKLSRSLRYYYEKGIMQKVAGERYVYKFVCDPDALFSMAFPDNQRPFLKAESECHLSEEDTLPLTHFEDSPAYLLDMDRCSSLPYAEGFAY
ELF1, sequence (P32519 whole entry): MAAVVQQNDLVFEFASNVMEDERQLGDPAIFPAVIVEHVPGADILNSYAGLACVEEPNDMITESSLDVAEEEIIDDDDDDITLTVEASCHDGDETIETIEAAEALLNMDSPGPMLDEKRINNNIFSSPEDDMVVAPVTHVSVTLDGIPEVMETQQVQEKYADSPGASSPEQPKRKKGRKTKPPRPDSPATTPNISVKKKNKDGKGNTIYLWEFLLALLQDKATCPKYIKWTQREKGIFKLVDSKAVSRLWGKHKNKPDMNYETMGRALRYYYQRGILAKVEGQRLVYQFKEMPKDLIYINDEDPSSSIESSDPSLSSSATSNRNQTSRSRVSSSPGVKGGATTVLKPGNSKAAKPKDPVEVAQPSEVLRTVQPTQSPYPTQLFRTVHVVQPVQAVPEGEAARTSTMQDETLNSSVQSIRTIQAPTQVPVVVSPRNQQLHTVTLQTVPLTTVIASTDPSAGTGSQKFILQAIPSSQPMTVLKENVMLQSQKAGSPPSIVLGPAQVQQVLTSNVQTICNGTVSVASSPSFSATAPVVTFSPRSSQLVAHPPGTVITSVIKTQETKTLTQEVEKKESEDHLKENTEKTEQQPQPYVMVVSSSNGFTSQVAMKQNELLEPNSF
ETV1, sequence (P50549 whole entry): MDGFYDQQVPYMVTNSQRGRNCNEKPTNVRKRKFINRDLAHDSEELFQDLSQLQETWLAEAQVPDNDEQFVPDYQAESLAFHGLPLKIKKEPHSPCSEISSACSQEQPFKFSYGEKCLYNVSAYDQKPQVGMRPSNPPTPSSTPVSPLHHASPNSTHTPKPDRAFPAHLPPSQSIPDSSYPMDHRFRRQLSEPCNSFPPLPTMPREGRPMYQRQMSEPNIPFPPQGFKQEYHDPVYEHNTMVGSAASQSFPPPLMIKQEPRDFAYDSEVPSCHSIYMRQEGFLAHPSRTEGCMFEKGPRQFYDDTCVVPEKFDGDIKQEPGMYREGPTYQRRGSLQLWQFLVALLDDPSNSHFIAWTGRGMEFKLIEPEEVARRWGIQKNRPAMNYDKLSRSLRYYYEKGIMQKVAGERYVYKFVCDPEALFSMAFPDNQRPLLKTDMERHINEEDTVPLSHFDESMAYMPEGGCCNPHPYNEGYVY

As to AACCGC, the binding signal in assay [1] was 1.07 fold enrichment (6-mer frequency, TF over GST control); in assay [2] it was 1.1 fold enrichment (6-mer frequency, TF over GST control); in [3] it was 1.09 fold enrichment (6-mer frequency, TF over GST control); in [4], 1.11 fold enrichment (6-mer frequency, TF over GST control); in assay [5], 1.18 fold enrichment (6-mer frequency, TF over GST control); in assay [6], 1.04 fold enrichment (6-mer frequency, TF over GST control). Also, the binding signal in [7] was 1.12 fold enrichment (6-mer frequency, TF over GST control); in [8], 1.09 fold enrichment (6-mer frequency, TF over GST control); in [9], 1.09 fold enrichment (6-mer frequency, TF over GST control); in [10], 1.12 fold enrichment (6-mer frequency, TF over GST control); in assay [11], 1.12 fold enrichment (6-mer frequency, TF over GST control); in assay [12] it was 1.02 fold enrichment (6-mer frequency, TF over GST control). Besides, the binding signal in assay [13] was 1.08 fold enrichment (6-mer frequency, TF over GST control); in assay [14] it was 1.08 fold enrichment (6-mer frequency, TF over GST control); in [15], 1.1 fold enrichment (6-mer frequency, TF over GST control); in [16] it was 1.11 fold enrichment (6-mer frequency, TF over GST control); in assay [17] it was 1.07 fold enrichment (6-mer frequency, TF over GST control); in assay [18], 1.08 fold enrichment (6-mer frequency, TF over GST control). The binding signal in [19] is 1.19 fold enrichment (6-mer frequency, TF over GST control).
